This assay addresses PUM1 PUF domain R1-RWQ (Homo sapiens, UniProt Q14671 828-1176, S863R;R864W). As to the kind of experiment: yeast three-hybrid, YBZ-1, SC-Leu-His + 0.5 mM 3-AT, 4 days. Particulars: tags: N-Gal4 AD-HA kept; label: inside an RPR1-promoter hybrid RNA with tandem MS2 sites; ssRNA. Summed up: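 The interaction score is the log change in how often each variant appears, from input to selection. Frequencies came from PCR-amplified, Illumina-sequenced repeat regions of Pumilio-1 PUF domain libraries grown in strain YBZ-1 (LexA–MS2 coat fusion, HIS3 reporter) alongside matching RNA elements. Input plates were SC-Leu and selection plates were SC-Leu-His + 0.5 mM 3-AT, each for four days, and the log2 calculation used a pseudocount of 1 where a variant was absent.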
As for “GGCUAGAACUAGUGGAUCCCCCGGCGCCCGGCGGCUCGAGCCCGGGUAAGUGUAAAUUGUCUGCAUGCCGCCGGGCGCCAUGCCUGCAGGUCGACUCUAGAAAACAUG”, the binding signal is 7.23 log2 enrichment (interaction score).
The same measure for “GGCUAGAACUAGUGGAUCCCCCGGCGCCCGGCGGCUCGAGCCCGGGUAAGUGUAAAUCGUCUGCAUGCCGCCGGGCGCCAUGCCUGCAGGUCGACUCUAGAAAACAUG”: 6.93 log2 enrichment (interaction score); for “GGCUAGAACUAGUGGAUCCCCCGGCGCCCGGCGGCUCGAGCCCGGGUAAGUGUAAAUGGUCUGCAUGCCGCCGGGCGCCAUGCCUGCAGGUCGACUCUAGAAAACAUG”: 2.2 log2 enrichment (interaction score).

Values taken from paper PMC8384837, “Expanding the binding specificity for RNA recognition by a PUF domain”.
